# Screening results as filed in PubChem.
# Rows were chosen to be rich in hits. Some 5.8% of all compounds tested hit in one or more screens of this group.
# TRPV1 agonist: agonists of human vanilloid receptor 1 (TRPV1); TRPV1-expressing cells, Fluo-8 calcium influx, agonist mode; activation, % at 8.33 µM; Q8NER1; 320,000 compounds, 0.19% hits; in the data active = activation above about 80%; inconclusive = between about 30% and that limit; also: 0% is about no effect
# Target sequence (Q8NER1 whole entry, looked up): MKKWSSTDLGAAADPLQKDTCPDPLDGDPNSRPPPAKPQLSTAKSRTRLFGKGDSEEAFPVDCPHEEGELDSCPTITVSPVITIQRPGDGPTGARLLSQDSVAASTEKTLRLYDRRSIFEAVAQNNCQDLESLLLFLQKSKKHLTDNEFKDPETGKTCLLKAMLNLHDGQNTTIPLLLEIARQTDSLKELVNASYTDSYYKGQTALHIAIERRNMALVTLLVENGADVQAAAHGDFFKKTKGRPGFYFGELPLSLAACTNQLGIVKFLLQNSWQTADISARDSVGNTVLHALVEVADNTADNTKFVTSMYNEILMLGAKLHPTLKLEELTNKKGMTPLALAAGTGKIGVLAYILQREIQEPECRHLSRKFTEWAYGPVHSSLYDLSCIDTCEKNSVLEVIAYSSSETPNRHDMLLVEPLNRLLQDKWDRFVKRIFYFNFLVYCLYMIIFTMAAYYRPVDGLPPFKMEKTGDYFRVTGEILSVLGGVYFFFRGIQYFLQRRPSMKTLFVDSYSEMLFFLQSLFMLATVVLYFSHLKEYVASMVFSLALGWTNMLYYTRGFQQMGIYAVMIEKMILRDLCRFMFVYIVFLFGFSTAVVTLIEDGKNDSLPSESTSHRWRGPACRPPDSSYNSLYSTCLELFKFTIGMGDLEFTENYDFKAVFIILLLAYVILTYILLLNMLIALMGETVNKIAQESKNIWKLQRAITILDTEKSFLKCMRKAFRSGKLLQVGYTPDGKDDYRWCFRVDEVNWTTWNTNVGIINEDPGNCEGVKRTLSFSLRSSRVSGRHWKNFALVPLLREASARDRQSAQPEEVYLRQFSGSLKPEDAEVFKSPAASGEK
#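 Fluo-8 calcium influx in TRPV1-expressing cells, kinetic read (ex 480/em 520 nm). Compound added and read 3 min for agonist activity, followed by capsaicin at EC20 final and 2 min further read for enhancement.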
# TRPV1 potentiator: enhances activation of the human vanilloid receptor TRPV1 | Q8NER1 | TRPV1-expressing cells, Fluo-8 calcium influx, capsaicin EC20 potentiation | potentiation, % at 8.33 µM | 320,000 compounds, 0.02% hits; in the data active = potentiation above about 80%; inconclusive = between about 30% and that limit; also: 0% is about no effect
#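 Cells expressing TRPV1 were dye-loaded with Fluo-8 and read kinetically: 10 s baseline, 3 min after compound (agonist portion), then 2 min after EC20 capsaicin (allosteric enhancer portion). Calcium-bound dye fluorescence at 480/520 nm.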
# RORg inh: blocks mouse ROR gamma transcriptional activity. P51450. Drosophila S2 Gal4-RORgamma UAS-luciferase reporter, 20 h. Potency, µM (highest dose often 53.6 µM), for the others: at the top dose activity change, negative = inhibition, hits mostly inhibitors. 310,000 compounds, 5.4% hits. AID 2551; also: potency is read from the fitted curve at half-maximal effect; % is scaled to controls: 0 for no effect and ±100 for the full control effect; nearly all actives have a fitted effect of over 60% in size
#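 Schneider cells (Drosophila), stable Gal4 DBD–ROR gamma + UAS-luc; 1 hr cmpd preincubation; Cu2+ induction 700 uM final; 20 hr ambient; luminescence.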
# VP16 counter: inhibits Gal4-VP16 luciferase reporter, ROR gamma counter-screen. Drosophila S2 Gal4-VP16 UAS-luciferase, luminescence, 20 h. Potency, µM (highest dose often 53.6 µM), for the others: at the highest dose activity, negative = inhibition, actives largely listed as inhibitors. 310,000 compounds, 3.5% hits. AID 2546;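 also: Gal4-VP16 expression switched on by copper sulfate through the metallothionein promoter; potency is read from the fitted curve at half-maximal effect; % is scaled to controls: 0 for no effect and ±100 for the full control effect; nearly all actives have a fitted effect of over 50% in size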
# uPA surface inh: inhibitors of cell surface uPA generation. Potency, µM (top dose mostly 38.3 µM), without a hit: at the top dose activity change, negative = inhibition, hits mostly inhibitors. 330,000 compounds, 0.31% hits. cell surface uPA generation assay, qHTS. AID 540303; active = well fitted inhibition curve with a large enough effect; inconclusive = small, poorly fitted or top-dose-only effect; inactive = no such curve, though single readings can be large or run the other way; tested in mouse RAW 264.7 cells; also: potency is read from the fitted curve at half-maximal effect; % is scaled to controls: 0 for no effect and ±100 for the full control effect; nearly all actives have a fitted effect of over 55% in size
# An asterisk follows results filed as active; ? = inconclusive; . = no result shown; [ ] = dose if it differs, or a comment. Unless noted, calls follow the shape of the dose curve; as a rule, active = well fitted curve in the direction sought with a large enough effect; inconclusive = small, poorly fitted or top-dose-only effect, or another doubt; inactive = no such curve, though single readings can be large; an effect the other way counts as inactive or inconclusive.
SMILES,TRPV1 agonist,TRPV1 potentiator,RORg inh,VP16 counter,uPA surface inh
O=C(Nc1nnc(-c2ccc(F)cc2)o1)c1cc(Cl)sc1Cl,18,-10,3.2µM*,2.5µM*,-10%
COc1cc2[nH]c(=S)nc(NCc3ccccn3)c2cc1OC,-3,4,-23%,3%,1%
O=[N+]([O-])c1ccc(COc2ccc(-c3[nH]ncc3-c3ccc(Cl)cc3)c(O)c2)cc1,-4,9,43%,-10%,6%
CCNc1nc(NCC)nc(-n2nc(C)cc2C)n1,-3,14,0.71µM*,2.2µM*,-16%
O=C(Cc1ccccc1)NCc1ccc2c(c1)OCO2,29,-7,-14%,-28%,0%
Cc1nc2ccc(NC(=S)N3CCOCC3)cc2nc1C,1,5,-1%,13%,11%
CC(C)[C@@H](CC(=O)N[C@@H]1CCNC[C@H]1C(=O)N[C@H](CC(=O)N[C@@H](CCC(=O)O)CC(=O)O)Cc1c[nH]c2ccccc12)NC(=O)C[C@H](CO)NC(=O)[C@@H]1CNCC[C@H]1N,.,.,-1%,4%,.
Cc1nnc(NC(=O)c2nc(S(=O)(=O)Cc3ccccc3C)ncc2Cl)s1,6,0,3.5µM*,0.71µM*,?
COc1cccc(-c2nn(-c3ccccc3)cc2C(=O)Nc2nccs2)c1,-3,9,6.3µM*,18µM*,3%
COc1ccc(Oc2ncc3nc(-c4ccccc4)c(=O)n(Cc4cccs4)c3n2)cc1,.,.,0%,8%,.
Cc1nn(C)c(C(=O)NNC(=S)Nc2ccc(Cl)cc2)c1[N+](=O)[O-],-2,3,4µM*,?,.
COc1cccc(/C=N/NC(=S)Nc2cccc(S(=O)(=O)N(C)C)c2)c1,4,3,1.6µM*,4.5µM*,-7%
COc1ccc(C2C3=C(Nc4ncnn42)c2ccccc2CC3)cc1OC (stereo unspecified),-3,-4,-21%,1%,.
S=c1[nH]nc(C2CCCCC2)n1Cc1ccccc1,1,?,2.5µM*,7.1µM*,2%
COc1ccc(C2CC(c3ccccc3)=NN2c2ccc(C(N)=O)cc2)cc1 (stereo unspecified),3,-1,42%,-4%,4%
CCCC(=O)NC(=S)Nc1ccc(C(C)=O)cc1,22,-14,16µM*,?,-3%
C/C(CCN1CCc2nc(-c3ccccc3)c(-c3ccccc3)cc2C1)=N\O[C@@H](C)CN1CCCc2nc(C)c(C)cc21,.,.,-13%[10 µM],-12%[10 µM],.
Cn1cc(/C=C2\SC(=O)NC2=S)c2ccccc21,-1,-4,2.5µM*,6.3µM*,-8%
O=C(/C=C/c1ccc(S(=O)(=O)N2CCOCC2)cc1)NC(=S)Nc1ccc(Cl)cc1Cl,-2,-8,11µM*,12%,3%
COC(=O)c1ccc(NC(=S)NCCc2cccc(C)c2)cc1,?,15,1.3µM*,1.3µM*,-2%
N/C(COc1cccc(C(F)(F)F)c1)=N\NC(=O)c1cccnc1Oc1ccccc1,-1,0,0.5µM*,1.3µM*,-4%
O=C(c1ccc(F)cc1)C(CN1CCOCC1)c1ccccc1 (stereo unspecified),1,0,5.6µM*,11µM*,-13%
CCOc1ccccc1NC(=S)NCc1ccco1,-6,21,10µM*,?,-9%
CCC1=C2CC[C@H]3C(=O)NC(=O)[C@H]3[C@H]2[C@@]2(C)C(=NCC(=O)OC)OC(=O)N2C1=O,.,.,-14%,-2%,.
COc1ccc2nc(NC(=O)CSC3=NCCS3)sc2c1,0,22,?,-22%,-4%
SMILES,TRPV1 agonist,TRPV1 potentiator,RORg inh,VP16 counter,uPA surface inh
N#Cc1ccc(C(=O)Nc2nc3ccccc3[nH]2)cc1,1,9,3.5µM*,7.1µM*,-13%
CCC(=O)Nc1nc2ccc(NC(C)=O)cc2s1,1,7,8%,14%,5%
O=[N+]([O-])c1ccccc1Nc1c2ccccc2nc2ccccc12,4,5,-29%,?,-2%
Oc1cccc(NC(=S)Nc2ccc(SC(F)F)cc2)c1,2,-1,-10%,4%,-3%
CC(Nc1nc(-c2ccc3c(c2)NC(=O)CO3)cs1)c1ccccc1 (stereo unspecified),6,?,?,22%,-5%
CCCn1c(NC(=O)CCNC(=O)c2ccccc2Cl)nc2ccccc21,-1,0,.,.,5%
CCOC(=O)C1=NN(C(=O)c2ccc(C)cc2)C(O)(c2ccc(Cl)cc2)C1 (stereo unspecified),24,-1,?,?,3%
COc1cc(-c2n[nH]c(=S)n2-c2ccc(C)cc2)cc(OC)c1OC,-4,0,15%,0%,?
Cc1cc(C(=O)N/N=C/C=C/c2ccccc2)n[nH]1,-3,?,-24%,-1%,0%
Cc1ccc(/C=N/Nc2cc(C)nc(NCc3ccccc3)n2)cc1,-1,-16,20µM*,?,-12%
CC(=O)Nc1ccccc1/C=C/c1ccc2c(C)ccc(O)c2n1,-5,4,8.9µM*,28µM*,0%
CC(=O)c1ccc(-c2nnc(CCC(=O)N(C)Cc3c(C)nc4ccccn34)o2)s1,12,-7,14%,-4%,-4%
COc1cc(/C(C)=N\NC(N)=S)cc(OC)c1OC,-1,16,5.6µM*,?,-3%
CCN(CC)CCOc1c(Br)ccc2c1sc1nc3n(c(=O)c12)CCC3,0,-1,-1%,-12%,-7%
CC(C)(C)CC(=O)NC(=S)Nc1ccccc1C(F)(F)F,?,-11,3.2µM*,20µM*,.
CC(C(Sc1ccccc1N)c1ccccc1)[N+](=O)[O-] (stereo unspecified),11,3,?,?,11µM*
O=c1c2ccccc2[nH]c(=S)n1CCCN1CCOCC1,-1,?,?,-9%,-3%
N#CC1=C(S)N(c2ccccc2)C(c2ccc(-c3cccc(Cl)c3)o2)NC1=O (stereo unspecified),0,30,13µM*,?,15%
CC[C@H](C)[C@H](NC(=O)[C@H](Cc1ccc(O)cc1)NC(=O)[C@H](Cc1cnc[nH]1)NC(=O)[C@H](CCCNC(=N)N)NC(=O)[C@H](CC(C)C)NC(=O)[C@H](C)NC(=O)[C@H](CO)NC(=O)[C@H](Cc1ccc(O)cc1)NC(=O)[C@H](Cc1ccc(O)cc1)NC(=O)[C@H](CCCNC(=N)N)NC(=O)[C@H](C)NC(=O)[C@H](CCSC)NC(=O)[C@H](CC(=O)O)NC(=O)[C@H](CCC(=O)O)NC(=O)[C@H](C)NC(=O)[C@@H]1CCCN1)C(=O)N[C@@H](CC(N)=O)C(=O)N[C@@H](CC(C)C)C(=O)N[C@H](C(=O)N[C@H](C(=O)N[C@@H](CCCNC(=N)N)C(=O)N[C@@H](CCC(N)=O)C(=O)N[C@@H](CCCNC(=N)N)C(=O)N[C@@H](Cc1ccc(O)cc1)C(N)=O)[C@@H](C)O)[C@@H](C)CC,.,.,-3%,-5%,.
CC1CCCC(NC(=O)CNC(=S)N(Cc2ccccc2)Cc2cccs2)C1C (stereo unspecified),13,1,?,?,32%
Cc1ccc(-c2nn(-c3ccccc3)cc2/C=N/n2c(-c3ccncc3)n[nH]c2=S)cc1,0,-10,-9%,-4%,2%
Clc1ncnc2scc(-c3ccc(Br)cc3)c12,-2,6,11µM*,?,-13%
O=[N+]([O-])c1ccccc1N=Nc1ccc(O)cc1,.,.,.,.,-24%
COCCNc1nc(C)cc(-c2cc(C(=O)NCc3ccccc3)on2)n1,?,4,-7%,1%,-1%
CC1=C(C(=O)OCc2ccccc2)C(C2CC2)NC(=O)N1CCCCCC(=O)O (stereo unspecified),.,.,17%,?,.
Cc1n[nH]c(=S)n1/N=C/c1c(O)ccc2ccccc12,-6,-25,?,?,3%
